The record followed here is PubChem BioAssay (NCATS).

Assay [1] in a line: Cell Viability - Hek293 (AID 427;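 active = compounds whose dose-response curve shows a full or clear partial loss of cell viability, called from curve shape rather than a numeric limit; inconclusive = weak partial curves or an effect only at the top dose; inactive = no dose-dependent loss of viability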;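 note: potency is the fitted concentration of half-maximal effect; cells exposed to compound for 40 hours at 37 °C before reading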). Conditions: qHTS. The essentials:
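HEK293 cells in complete medium were exposed to compound for 40 hr at 37 °C, then cellular ATP was read by CellTiter-Glo luminescence. Data were normalized to DMSO (basal) and 100 uM tamoxifen (100% inhibition), and AC50 came from Hill fits.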

A short description of assay [2]: Cell Viability - MRC5 (AID 434; calls by dose curve;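 note: potency is the fitted concentration of half-maximal effect; potency reflects cytotoxicity seen as loss of intracellular ATP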). Conditions: MRC5 lung fibroblast viability, qHTS. In outline:
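MRC5 normal human lung fibroblasts, 1500 cells/well, exposed to compound for 40 hr at 37 C. Cellular ATP was read by CellTiter-Glo luminescence; data normalized to DMSO and 100 uM tamoxifen, with AC50 from Hill fits.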
In general terms: Quantitative high-throughput screening tests each substance at several concentrations.

Assay [3] can be described thus: Cell Viability - N2a (AID 540).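 Note: plate controls were DMSO alone for no effect and tamoxifen control for full effect; nearly all actives have a fitted effect of over 45% in size.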 Conditions: N2a mouse neuroblastoma cell viability; at 92.2 µM (top of the series). The essentials:
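Mouse neuroblastoma N2a cells, 1500/well, exposed to compounds 40 h at 37 °C in complete medium. Viability measured as cellular ATP by CellTiter-Glo luminescence; AC50 from Hill fits of concentration-response.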

Assay [4] in a line: Cell Viability - Mesenchymal (AID 546).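 Note: cells exposed to compound for 40 hours before reading; 0% = DMSO only and -100% = 100 µM tamoxifen.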 Conditions: mesenchymal cells viability, qHTS; series mostly up to 91.7 µM. The essentials:
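Human kidney mesenchymal cells from normal renal glomeruli, 1000 cells/well, rested 5 hr at 37 °C, then treated 40 hr at 37 °C in complete medium. Cellular ATP read by CellTiter-Glo luminescence; AC50 from Hill-equation fits.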

Assay [5] is described as follows: MultiTox-Fluor Cytotoxicity Assay - LYMP1-001 - Live Cells (AID 947).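 For activity change, negative = cytotoxicity: 0% = DMSO only and full inhibition = tetraoctylammonium bromide control.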 Note: potency is the fitted concentration of half-maximal effect. Conditions: LYMP1-001 lymphoblastoid cells, live-cell protease fluorescence viability; series mostly up to 92.2 µM.
A short description of assay [6]: Cell Viability - LYMP2-005 (AID 967). Note: potency is the fitted concentration of half-maximal effect. Conditions: LYMP2-005 lymphoblastoid cell viability; series mostly up to 92.2 µM. The essentials: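 Acute cytotoxicity is scored as a concentration-dependent drop in intracellular ATP in human lymphoblastoid LYMP2-005 cells after 24 h compound treatment. ATP is quantified by luciferase luminescence, and AC50 is derived by Hill-equation modelling.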

The nature of assay [7]: Cell Viability - LYMP2-013 (AID 970). Note: nearly all actives have a fitted effect of over 55% in size. Note: potency is the fitted concentration of half-maximal effect. Conditions: LYMP2-013 lymphoblastoid cells viability; series mostly up to 92.2 µM. In outline:
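Human lymphoblastoid LYMP2-013 cells, 2500/well, treated 24 h at 37 C in complete medium; viability as intracellular ATP by CellTiter-Glo luminescence after 30 min. AC50 from Hill fits of qHTS concentration-response.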

The nature of assay [8]: Cell Viability - LYMP2-015 (AID 971). Note: nearly all actives have a fitted effect of over 55% in size. Note: potency is the fitted concentration of half-maximal effect. Conditions: LYMP2-015 lymphoblastoid cell viability; series mostly up to 92.2 µM. In outline:
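LYMP2-015 human lymphoblastoid cells (2500/well) in complete medium, compound-treated 24 h at 37 C; viability read as cellular ATP by CellTiter-Glo luminescence after 30 min at room temperature. AC50 from Hill-equation fits of qHTS concentration-response data.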

Assay [9] is described as follows: Cell Viability - LYMP2-019 (AID 973).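 For activity change, negative = cytotoxicity: 0% = DMSO alone and full effect = 92 µM tetraoctylammonium bromide.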 Note: nearly all actives have a fitted effect of over 55% in size. Note: potency is the fitted concentration of half-maximal effect. Conditions: LYMP2-019 lymphoblastoid cell line viability; series mostly up to 92.2 µM. The essentials:
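Human lymphoblastoid LYMP2-019 cells (2500/well) preincubated 5 h at 37 C, then treated 24 h at 37 C in complete medium. Viability by CellTiter-Glo ATP luminescence after 30 min at room temperature; AC50 from Hill fits.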

Assay [10] is described as follows: Cell Viability - LYMP2-006 (AID 978). For activity change, negative = cytotoxicity: % is set by controls: 0 for no effect and ±100 for the full control effect.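 Note: cells exposed to compound for 24 hours; nearly all actives have a fitted effect of over 60% in size.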 Note: potency is the fitted concentration of half-maximal effect. Conditions: LYMP2-006 lymphoblastoid cell viability, qHTS; series mostly up to 92.2 µM. In outline: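 Cells are seeded at 2500 per well and rested 5 hr at 37 C. Compounds are added across a concentration series for 24 hr at 37 C, after which ATP is quantified by luciferase luminescence.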
Assay [11] in a line: Cell Viability - LYMP2-007 (AID 979).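 For activity change, negative = cytotoxicity: 0% = DMSO only and the negative end = 92 µM tetraoctylammonium bromide.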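 Note: cells exposed to compound for 24 h before reading; nearly all actives have a fitted effect of over 60% in size.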 Note: potency is the fitted concentration of half-maximal effect. Conditions: LYMP2-007 lymphoblastoid cell viability; series mostly up to 92.2 µM. In outline: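 Human lymphoblastoid LYMP2-007 cells (2500/well) preincubated 5 h at 37 C, then treated 24 h at 37 C in complete medium. Viability by CellTiter-Glo ATP luminescence after 30 min at room temperature; AC50 from Hill fits.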
Assay [12] is described as follows: Cell Viability - LYMP2-008 (AID 980). For activity change, negative = cytotoxicity: % is set by controls: 0 for no effect and ±100 for the full control effect. Note: nearly all actives have a fitted effect of over 60% in size. Note: potency is the fitted concentration of half-maximal effect. Conditions: LYMP2-008 lymphoblastoid cell viability, qHTS; series mostly up to 92.2 µM. The essentials:
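LYMP2-008 lymphoblastoid cells (2500/well) plated 5 h, then treated 24 h at 37 C in complete medium. Viability read as intracellular ATP by CellTiter-Glo luminescence after 30 min at room temperature; AC50 from Hill fits.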

Assay [13] is described as follows: Cell Viability - LYMP2-014 (AID 983).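 For activity change, negative = cytotoxicity: plate controls were DMSO only for no effect and 92 µM tetraoctylammonium bromide for full effect.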 Note: nearly all actives have a fitted effect of over 50% in size. Note: potency is the fitted concentration of half-maximal effect. Conditions: LYMP2-014 lymphoblastoid cells, viability qHTS; series mostly up to 92.2 µM. The essentials: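 LYMP2-014 human lymphoblastoid cells, 2500/well, treated 24 h at 37 C in complete medium; viability by CellTiter-Glo ATP luminescence after 30 min at room temperature. AC50 from Hill fits of qHTS concentration-response; tetraoctylammonium bromide positive control.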

In assay [14] the target is Estrogen receptor (Homo sapiens) (UniProt P03372). The assay can be described thus: qHTS assay for small molecule antagonists of estrogen receptor alpha signaling (AID 588513; active = well fitted curve in the direction sought with a large enough effect in the signal ratio, with a control signal flat, not every such curve was filed as active; inconclusive = small, poorly fitted or top-dose-only effect, or effect the other way, or a change in a side signal; inactive = no such curve, though single readings can be large or run the other way; the % refers to the signal ratio; note: potency is the fitted concentration of half-maximal effect). Conditions: ER-alpha-UAS-bla HEK293, beta-lactamase ratio, antagonist mode; series mostly up to 76.9 µM. The essentials: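 Fluorescence from CCF4 substrate after 2 h at room temperature gave reporter activity; cells had been exposed to compound and 0.5nM 17-beta-estradiol for 18 h at 37 C. Hill-equation fitting yielded IC50 and maximal response.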

Assay [15] has as its target Peroxisome proliferator-activated receptor delta (Homo sapiens) (UniProt Q03181). As to the kind of experiment: qHTS assay for small molecule agonists of peroxisome proliferator-activated receptor delta signaling (AID 588534; calls by dose curve;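 note: 0% = DMSO basal wells and 100% = positive control agonist at 10 µM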). Conditions: HEK293T PPARdelta-UAS-bla, beta-lactamase ratio, 18 h; series mostly up to 76.7 µM. In outline: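 Cells carrying a PPAR-delta beta-lactamase reporter were treated with compounds for 18 h at 37 °C in agonist mode. CCF4 fluorescence was read after 2 h; EC50 and efficacy from Hill fits.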

Assay [16] in a line: qHTS assay for small molecule antagonists of peroxisome proliferator-activated receptor delta signaling (AID 588535).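 Note: cells co-treated with a PPAR-delta agonist as stimulator during compound exposure.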 Conditions: HEK293T PPARd-UAS-bla, beta-lactamase FRET ratio, 18 h; 460 nm channel. In outline: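 Antagonist-mode beta-lactamase reporter (GeneBLAzer PPAR-delta-UAS-bla) in HEK293T cells, 2% charcoal/dextran FBS, 4000 cells/well. Compound titrations, 18 h at 37 C; CCF4 ratio read, IC50 and efficacy from Hill fits.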

Assay [17] has as its target Thyroid hormone receptor beta (Homo sapiens) (UniProt P10828). The assay can be described thus: qHTS assay for small molecule antagonists of thyroid hormone receptor beta signaling (AID 588547; active = well fitted inhibition curve with a large enough effect in the signal ratio, with a control signal flat, not every such curve was filed as active; inconclusive = small, poorly fitted or top-dose-only effect, or effect the other way, or a change in a side signal; the % refers to the signal ratio;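 note: cells stimulated with 0.4 nM T3 agonist during compound exposure; % is set by controls: 0 for no effect and ±100 for the full control effect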). Conditions: TR-UAS-bla HEK293, beta-lactamase ratio, antagonist mode, 18 h. The essentials:
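TR-UAS-bla GripTite HEK293 cells in 2% charcoal/dextran FBS medium; compounds 0.59 nM to 92 uM with T3 at 0.4nM final, 18 h at 37 C. Beta-lactamase read by CCF4 fluorescence (460/530 nm); Hill fits gave IC50 and efficacy.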

In assay [18] the target is Nuclear receptor ROR-gamma (Homo sapiens) (UniProt P51449). The assay can be described thus: qHTS assay for small molecule antagonists of the retinoid-related orphan receptor gamma (ROR-gamma) signaling pathway (AID 651802). Note: nearly all actives have a fitted effect of over 60% in size. Note: potency is the fitted concentration of half-maximal effect. Conditions: ROR-gamma antagonist cell reporter assay; series mostly up to 92.2 µM. In outline:
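CHO cells with TET-inducible ROR-gamma and RORE-luciferase reporter, dosed then doxycycline-induced. After 16 h at 37C, One-Glo luminescence read; decreased signal indicates antagonism.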

Assay [19] can be described thus: Cell Viability - Jurkat (AID 426;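 active = dose-dependent loss of cell ATP signal giving a full or clear fitted curve, ranked by lower potency value; inconclusive = weak partial curve or response only at the top dose; inactive = no loss of viability signal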; note: potency is the fitted concentration of half-maximal effect). Conditions: qHTS. The essentials:
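Jurkat (Clone E6-1) cells, 5000/well in complete medium, exposed to compounds for 40 hr at 37C; intracellular ATP measured by CellTiter-Glo luminescence after 20 min at room temperature. AC50 from Hill fits.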

Assay [20] can be described thus: Cell Viability - SK-N-SH (AID 435; calls by dose curve;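 note: potency is the fitted concentration of half-maximal effect; compound exposure lasted 40 h at 37 °C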). Conditions: SK-N-SH neuroblastoma cell viability qHTS. The essentials: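 Luminescent ATP signal served as the viability read-out after 40 hours of compound treatment of human neuroblastoma SK-N-SH cells. Concentration-response data, scaled between DMSO and 100 uM tamoxifen, gave AC50 values by standard Hill modeling.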

“And” between values parts separate entries of the source, which are not always exact repeats. Identical values can stand only once. The source made the active and inactive calls. Unless noted, calls come from the whole dose curve; as a rule, active = well fitted curve in the direction sought with a large enough effect; inconclusive = small, poorly fitted or top-dose-only effect, or another doubt; inactive = no such curve, though single readings can be large; an effect the other way counts as inactive or inconclusive. Some results are limits rather than exact numbers.

Nuclear receptor ROR-gamma (Homo sapiens), sequence (P51449 whole entry, looked up): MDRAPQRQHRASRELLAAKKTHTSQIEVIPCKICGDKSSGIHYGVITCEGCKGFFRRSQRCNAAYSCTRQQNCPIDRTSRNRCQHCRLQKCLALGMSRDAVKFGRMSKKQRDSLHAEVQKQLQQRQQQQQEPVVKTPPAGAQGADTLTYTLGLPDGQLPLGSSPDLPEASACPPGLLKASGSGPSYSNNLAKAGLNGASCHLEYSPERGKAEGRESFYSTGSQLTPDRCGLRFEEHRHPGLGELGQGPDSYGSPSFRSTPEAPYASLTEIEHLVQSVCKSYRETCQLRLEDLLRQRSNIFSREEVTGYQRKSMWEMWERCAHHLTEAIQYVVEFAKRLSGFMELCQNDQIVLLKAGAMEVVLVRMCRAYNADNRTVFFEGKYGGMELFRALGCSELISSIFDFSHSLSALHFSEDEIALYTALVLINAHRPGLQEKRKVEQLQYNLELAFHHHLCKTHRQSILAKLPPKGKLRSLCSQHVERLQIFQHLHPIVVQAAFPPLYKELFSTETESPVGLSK
Peroxisome proliferator-activated receptor delta (Homo sapiens), sequence (Q03181 whole entry, looked up): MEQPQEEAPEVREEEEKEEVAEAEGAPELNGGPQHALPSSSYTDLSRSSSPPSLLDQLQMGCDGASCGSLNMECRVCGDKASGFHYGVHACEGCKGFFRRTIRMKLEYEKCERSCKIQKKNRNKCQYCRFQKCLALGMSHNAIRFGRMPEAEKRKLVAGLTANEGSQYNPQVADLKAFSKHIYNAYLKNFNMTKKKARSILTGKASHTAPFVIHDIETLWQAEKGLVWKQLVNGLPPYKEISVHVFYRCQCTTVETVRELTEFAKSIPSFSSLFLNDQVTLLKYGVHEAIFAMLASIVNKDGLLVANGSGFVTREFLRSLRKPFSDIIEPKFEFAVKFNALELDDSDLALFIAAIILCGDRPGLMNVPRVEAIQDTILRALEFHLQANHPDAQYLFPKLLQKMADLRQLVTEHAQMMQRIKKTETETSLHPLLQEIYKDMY
Estrogen receptor (Homo sapiens), sequence (P03372 whole entry, looked up): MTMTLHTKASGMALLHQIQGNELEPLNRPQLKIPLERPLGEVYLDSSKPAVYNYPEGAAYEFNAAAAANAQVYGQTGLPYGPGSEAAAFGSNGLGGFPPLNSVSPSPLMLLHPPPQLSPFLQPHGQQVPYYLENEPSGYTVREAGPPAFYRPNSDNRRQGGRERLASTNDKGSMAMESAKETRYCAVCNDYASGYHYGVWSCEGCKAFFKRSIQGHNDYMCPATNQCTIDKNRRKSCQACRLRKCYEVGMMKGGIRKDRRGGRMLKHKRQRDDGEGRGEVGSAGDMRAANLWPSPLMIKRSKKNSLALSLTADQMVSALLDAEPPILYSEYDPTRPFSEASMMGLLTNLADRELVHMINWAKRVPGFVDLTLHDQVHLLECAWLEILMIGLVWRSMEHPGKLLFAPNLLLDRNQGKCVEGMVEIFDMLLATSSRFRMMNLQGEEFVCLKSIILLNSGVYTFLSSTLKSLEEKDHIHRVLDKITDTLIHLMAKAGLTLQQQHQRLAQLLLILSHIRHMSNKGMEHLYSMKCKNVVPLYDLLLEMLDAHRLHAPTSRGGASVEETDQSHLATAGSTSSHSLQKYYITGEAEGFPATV
Thyroid hormone receptor beta (Homo sapiens), sequence (P10828 whole entry, looked up): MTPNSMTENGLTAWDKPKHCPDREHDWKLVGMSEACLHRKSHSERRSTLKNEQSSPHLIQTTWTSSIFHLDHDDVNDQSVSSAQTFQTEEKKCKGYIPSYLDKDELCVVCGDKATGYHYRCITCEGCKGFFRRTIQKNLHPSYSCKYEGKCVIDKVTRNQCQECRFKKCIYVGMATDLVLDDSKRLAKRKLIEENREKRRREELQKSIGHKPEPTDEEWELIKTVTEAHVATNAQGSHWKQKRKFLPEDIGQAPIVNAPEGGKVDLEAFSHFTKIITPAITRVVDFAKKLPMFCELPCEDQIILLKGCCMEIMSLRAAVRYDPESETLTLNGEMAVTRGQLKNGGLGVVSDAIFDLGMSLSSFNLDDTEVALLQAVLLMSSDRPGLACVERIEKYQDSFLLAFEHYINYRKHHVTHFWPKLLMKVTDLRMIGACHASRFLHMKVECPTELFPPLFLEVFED

As to `COC(=O)NC(=S)Nc1ccccc1NC(=S)NC(=O)OC`, the Potency in [1] and in [2] was > 92 µM (inactive) each time. For the same compound, the activity change, negative = cytotoxicity in [3] was -2.43% (inactive). Besides, the call in [4] and in assay [15] was inactive. In addition, the Potency result in assay [5], in assay [6], in [7], in assay [8], in assay [9] and in [10] was “inactive” each time. The Potency entry in assay [11], in assay [12], in assay [13], in assay [14] and in [18] was “inactive” in each case. In assay [16], the max response was -30.4% and 40.5%. Moreover, in assay [17], the activity change % (negative = inhibition) was 1.37% (inactive) and 13.1% (inactive).

For the compound `COP(=S)(OC)Oc1ccc([N+](=O)[O-])cc1`, the Potency in [19], in [1], in assay [2] and in [20] was > 92 µM (inactive) throughout. In assay [3], the activity change, negative = cytotoxicity is -21.2% (inactive). Further, the result in [4] and in assay [15] was inactive. In addition, the Potency entry in assay [5], in assay [6], in [7], in [8], in assay [9] and in [10] was “inactive” each time. For the same compound, the Potency entry in assay [11], in assay [12], in assay [13], in assay [14] and in [18] was “inactive” each time. For the same compound, the max response in [16] is -15.9%. Besides, the activity change % (negative = inhibition) in assay [17] was -2.23% (inactive) and 4.43% (inactive).

Consider `CCCCCCCCCc1ccc(O)cc1`, for which the Potency in [19] was > 92 µM (inactive). In addition, the outcome in assay [4] and in assay [15] was inactive. Moreover, the Potency result in assay [6], in assay [9], in [12] and in assay [13] was “inactive” each time. The max response in assay [16] is -9.37% and -27.9%. The activity change % (negative = inhibition) in assay [17] is 4.44% (inactive).

For `C/C=C/c1ccc2c(c1)OCO2`, the Potency in assay [19], in assay [1], in assay [2] and in assay [20] was > 92 µM (inactive) each time. In assay [3], the activity change, negative = cytotoxicity was -2.31% (inactive). The result in assay [4] was inactive. Moreover, the Potency entry in assay [5], in [6], in [7], in [8], in assay [9] and in assay [10] was “inactive” throughout. Also, the Potency result in assay [11], in assay [12], in [13] and in assay [18] was “inactive” in each case.

Take `O=C(O)COc1ccc(Cl)cc1Cl`: the Potency in assay [19], in assay [1], in assay [2] and in assay [20] was > 92 µM (inactive) throughout. Also, the activity change, negative = cytotoxicity in [3] was 9.64% (inactive) and 3.72% (inactive). For the same compound, in [4], the compound was called inactive. The Potency result in assay [5], in [6], in assay [7], in assay [8], in assay [9] and in assay [10] was “inactive” in each case. Also, the Potency entry in [11], in assay [12] and in [13] was “inactive” in each case.

As to `ClC1=C(Cl)C2(Cl)C3C4CC(C5OC45)C3C1(Cl)C2(Cl)Cl` (stereo unspecified), the Potency was > 92 µM (inactive) in assay [1]; > 92 µM (inactive) in assay [2]; > 92 µM (inactive) in assay [20]; 15.8 µM (active) in assay [5]; 20 µM (active) in assay [6]; 39.8 µM (active) in assay [7]. Further, the Potency in assay [8] was 39.8 µM (active); in assay [10], 31.6 µM (active); in [11], 31.6 µM (active); in [18] it was 13.3 µM (active). In addition, the Potency entry in assay [14] is “inactive”. For the same compound, the result in assay [15] was inactive. For the same compound, in assay [17], the activity change % (negative = inhibition) was -28.8% (inactive).

`O=C1C(Cl)=C(Cl)C(=O)C(Cl)=C1Cl`: the Potency is 9.41 µM (active) in [19]; 40.5 µM (active) in [20]; 39.8 µM (active) in [5]; 31.6 µM (active) in [7]; 39.8 µM (active) in assay [8]; 25.1 µM (active) in assay [9]. Besides, the Potency in assay [10] was 31.6 µM (active); in assay [11], 15.8 µM (active); in assay [12], 39.8 µM (active); in [13], 20 µM (active); in [14], 25.1 µM [inconclusive] (active). Besides, the activity change, negative = cytotoxicity in assay [3] is -88.2% (active). Also, the max response in assay [16] is -78.9%.

Regarding `CC(C)Nc1nc(Cl)nc(NC(C)C)n1`, the result in assay [15] was inactive. For the same compound, in assay [16], the max response turned out to be 16.2%.
